Laboratory results reported in PubChem BioAssay (NCI).
About 83,000 compounds went through this panel and 20% of them were active in at least one assay; those are over-represented in the sample as a whole.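 Assay: single dose, 48 h. Readout: percent growth (0 = no net growth; negative = cell death). Active: <10.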 Unmarked numbers belong to inactive results. Activity calls are given as the source filed them.

Assays:
Assay in all cases: NCI-60 one-dose screen, 48 h (100 = growth as untreated, 0 = no growth, -100 = all killed)
NCI-H23 lung = details: 10 µM unless noted
NCI-H226 lung = details: 10 µM unless noted
NCI-H322M lung = details: 10 µM unless noted
HOP-62 NSCLC = details: 10 µM unless noted
NCI-H460 lung = details: 10 µM unless noted
HOP-92 NSCLC = details: 10 µM
NCI-H522 lung = details: 10 µM unless noted
A549/ATCC NSCLC = details: 10 µM unless noted
786-0 renal = details: 10 µM unless noted
COLO 205 colon = details: 10 µM unless noted
DU-145 prostate = details: 10 µM unless noted
K-562 leukemia = details: 10 µM unless noted
MALME-3M melanoma = details: 10 µM unless noted
MDA-MB-231 breast = details: 10 µM unless noted
RXF 393 renal = details: 10 µM unless noted
SF-268 CNS = details: 10 µM unless noted
SF-295 CNS = details: 10 µM unless noted
SF-539 CNS = details: 10 µM unless noted
UACC-257 melanoma = details: 10 µM unless noted

Compound: NC(=O)c1c(NC(=O)c2ccccc2C(F)(F)F)sc2c1CCC(=O)C2
- growth (NCI-H23 lung): 4.77% (active)
- growth (NCI-H226 lung): 37.9%
- growth (NCI-H322M lung): 105%
- growth (HOP-62 NSCLC): 93.4%
- growth (NCI-H460 lung): 58.4%
- growth (HOP-92 NSCLC): -9.74% (active)
- growth (NCI-H522 lung): -1.13% (active)
- growth (A549/ATCC NSCLC): 94%
- growth (786-0 renal): 37.5%
- growth (COLO 205 colon): 38.3%
- growth (DU-145 prostate): 81.2%
- growth (K-562 leukemia): 11.7%
- growth (MALME-3M melanoma): 15%
- growth (MDA-MB-231 breast): 16.2%
- growth (RXF 393 renal): 41.7%
- growth (SF-268 CNS): 24.6%
- growth (SF-295 CNS): 73%
- growth (SF-539 CNS): 5.83% (active)
- growth (UACC-257 melanoma): 10.6%

Compound: Cc1ccc(-n2cc(/C=N/NC(=O)c3nc(N)n[nH]3)c(-c3ccc(S(C)(=O)=O)cc3)n2)cc1
- growth (NCI-H23 lung): 96.6%
- growth (NCI-H226 lung): 102%
- growth (NCI-H322M lung): 104%
- growth (HOP-62 NSCLC): 98.6%
- growth (NCI-H460 lung): 103%
- growth (HOP-92 NSCLC): 94.2%
- growth (NCI-H522 lung): 92.3%
- growth (A549/ATCC NSCLC): 104%
- growth (786-0 renal): 98.6%
- growth (COLO 205 colon): 105%
- growth (DU-145 prostate): 100%
- growth (K-562 leukemia): 52.7%
- growth (MALME-3M melanoma): 85.3%
- growth (MDA-MB-231 breast): 96%
- growth (RXF 393 renal): 117%
- growth (SF-268 CNS): 99.4%
- growth (SF-295 CNS): 104%
- growth (SF-539 CNS): 99.7%
- growth (UACC-257 melanoma): 99.3%

Compound: CN(Cc1ccccc1)S(=O)(=O)/N=C1\NC(=O)NC1=C(Cl)Cl
- growth (NCI-H23 lung): 66.1%
- growth (NCI-H226 lung): 91.7%
- growth (NCI-H322M lung): 95.1%
- growth (HOP-62 NSCLC): 40.8%
- growth (NCI-H460 lung): 17.9%
- growth (HOP-92 NSCLC): 73.7%
- growth (NCI-H522 lung): -21.5% (active)
- growth (A549/ATCC NSCLC): 99.4%
- growth (786-0 renal): 22.4%
- growth (COLO 205 colon): -26.1% (active)
- growth (DU-145 prostate): 25.7%
- growth (K-562 leukemia): 1.09% (active)
- growth (MALME-3M melanoma): -19.9% (active)
- growth (MDA-MB-231 breast): -2.3% (active)
- growth (RXF 393 renal): 55.1%
- growth (SF-268 CNS): 56.1%
- growth (SF-295 CNS): 98.9%
- growth (SF-539 CNS): 0.38% (active)
- growth (UACC-257 melanoma): 68.2%

Compound: COC(=O)C(Cc1ccccc1)Nc1nc(NC(Cc2ccccc2)C(=O)OC)nc(N2CCOCC2)n1 (configuration not stated)
- growth (NCI-H23 lung): 107%
- growth (NCI-H226 lung): 102%
- growth (NCI-H322M lung): 97.4%
- growth (HOP-62 NSCLC): 97.3%
- growth (NCI-H460 lung): 107%
- growth (HOP-92 NSCLC): 119%
- growth (NCI-H522 lung): 91%
- growth (A549/ATCC NSCLC): 108%
- growth (786-0 renal): 100%
- growth (COLO 205 colon): 105%
- growth (DU-145 prostate): 112%
- growth (K-562 leukemia): 91.6%
- growth (MALME-3M melanoma): 105%
- growth (MDA-MB-231 breast): 103%
- growth (RXF 393 renal): 113%
- growth (SF-268 CNS): 103%
- growth (SF-295 CNS): 108%
- growth (SF-539 CNS): 98%
- growth (UACC-257 melanoma): 103%

Compound: O=C(CCC(=O)N1CCOCC1)OCCCCCCSc1ccc([N+](=O)[O-])c2nonc12
- growth (NCI-H23 lung): -60.7% (active)
- growth (NCI-H226 lung): -20.7% (active)
- growth (NCI-H322M lung): 45.6%
- growth (HOP-62 NSCLC): 38.1%
- growth (NCI-H460 lung): -13.6% (active)
- growth (HOP-92 NSCLC): -14.3% (active)
- growth (NCI-H522 lung): -61.2% (active)
- growth (A549/ATCC NSCLC): 29.8%
- growth (786-0 renal): -20.7% (active)
- growth (COLO 205 colon): -56.7% (active)
- growth (DU-145 prostate): -91.9% (active)
- growth (K-562 leukemia): 6.53% (active)
- growth (MALME-3M melanoma): -81.2% (active)
- growth (MDA-MB-231 breast): -39.8% (active)
- growth (RXF 393 renal): -62% (active)
- growth (SF-268 CNS): -9.47% (active)
- growth (SF-295 CNS): -12.5% (active)
- growth (SF-539 CNS): -88.4% (active)
- growth (UACC-257 melanoma): -25.7% (active)

Compound: CNC(=O)c1cc(N2CCc3cc(NC(=O)Nc4ccc(Cl)c(C(F)(F)F)c4)ccc32)ccn1
- growth (NCI-H23 lung): 56.1%
- growth (NCI-H226 lung): 77.2%
- growth (NCI-H322M lung): 87.1%
- growth (HOP-62 NSCLC): 85.1%
- growth (NCI-H460 lung): 38%
- growth (HOP-92 NSCLC): 68%
- growth (NCI-H522 lung): 50%
- growth (A549/ATCC NSCLC): 49.2%
- growth (786-0 renal): 49.7%
- growth (COLO 205 colon): 58%
- growth (DU-145 prostate): 63.6%
- growth (K-562 leukemia): 33.7%
- growth (MALME-3M melanoma): 64.5%
- growth (MDA-MB-231 breast): 67.2%
- growth (RXF 393 renal): -8.94% (active)
- growth (SF-268 CNS): 70.1%
- growth (SF-295 CNS): 26.5%
- growth (SF-539 CNS): 48.8%
- growth (UACC-257 melanoma): 72.7%

Compound: C#CCNC1CCC(c2csc(C#C)n2)=C1C (configuration not stated)
- growth (NCI-H23 lung): -39.4% (active)
- growth (NCI-H226 lung): 75.4%
- growth (NCI-H322M lung): 90.8%
- growth (HOP-62 NSCLC): 28.2%
- growth (NCI-H460 lung): 98.9%
- growth (HOP-92 NSCLC): -50.6% (active)
- growth (NCI-H522 lung): 49.7%
- growth (A549/ATCC NSCLC): 96.2%
- growth (786-0 renal): 17.1%
- growth (COLO 205 colon): 105%
- growth (DU-145 prostate): 67.6%
- growth (K-562 leukemia): 63%
- growth (MALME-3M melanoma): -78.3% (active)
- growth (MDA-MB-231 breast): 8.61% (active)
- growth (RXF 393 renal): 117%
- growth (SF-268 CNS): 78.1%
- growth (SF-295 CNS): -28.2% (active)
- growth (SF-539 CNS): -92.4% (active)
- growth (UACC-257 melanoma): 80.1%

Compound: Cc1ccc(NC(=O)c2ccc(CN3CCOCC3)c(C(F)(F)F)c2)cc1Oc1ccc(-c2[nH]nc3ncnc(N)c23)cc1
- growth (NCI-H23 lung): 84.6%
- growth (NCI-H226 lung): 66%
- growth (NCI-H322M lung): 72%
- growth (HOP-62 NSCLC): 86.9%
- growth (NCI-H460 lung): 66.3%
- growth (HOP-92 NSCLC): 50.8%
- growth (NCI-H522 lung): 62.5%
- growth (A549/ATCC NSCLC): 65.1%
- growth (786-0 renal): 69.2%
- growth (COLO 205 colon): 18.8%
- growth (DU-145 prostate): 76.9%
- growth (K-562 leukemia): 20%
- growth (MALME-3M melanoma): 27.4%
- growth (MDA-MB-231 breast): 54.3%
- growth (RXF 393 renal): 40.5%
- growth (SF-268 CNS): 81.6%
- growth (SF-295 CNS): 63.2%
- growth (SF-539 CNS): 49.3%
- growth (UACC-257 melanoma): 48.7%
